Reference: PubChem BioAssay (EPA / NIEHS)
The source made the active and inactive calls. Rule for the calls: active = hit-call score of the fitted dose curve at least 0.9, where 1 is the maximum; inactive = score below 0.9.

Experiment: CCTE_Harrill_HTTr_Apoptosis_MCF7: CCTE's 6-hour Apoptosis Assessment for the High-Throughput Transcriptomics (HTTr) Platform, in MCF-7 cells cultured in DMEM + 10% fetal bovine serum, Harrill Lab (AID 2284011)
From the text: This is a cell-based assay that evaluates apoptosis using high content imaging to evaluate activation of caspase-3/7 using the CellEvent Caspase 3/7 Green detection reagent in 384-well format.One of seven assay components measured from the CCTE_Harrill_HTTr_Apoptosis assay. This was part of a full screening experiment. This is a cell-based assay that evaluates apoptosis in MCF-7 cells cultured in DMEM + 10% fetal bovine serum. High content imaging is used to evaluate activation of caspase-3/7 using the CellEvent Caspase 3/7 Green detection reagent. Measurements are taken at 6 hours after chemical dosing in 384-well format.The assay component endpoint CCTE_Harrill_HTTr_Apoptosis_MCF7 was analyzed with bidirectional fitting relation to DMSO as the negative control and baseline of activity. Using a type of viability reporter, gain-of-signal activity can be used to evaluate activation of caspase-3/7 using the CellEvent Caspase 3/7 Green detection reagent to understand changes in apoptosis. To generalize the intended target to other relatable targets, this assay endpoint is annotated to cell cycle, where the subfamily is apoptosis.
Chemicals were tested in MCF7 cells in an eight point dilution series with a six hour exposure duration.

| Structure (SMILES) | outcome |
| --- | --- |
| CCN(Cc1c(F)cccc1Cl)c1c([N+](=O)[O-])cc(C(F)(F)F)cc1[N+](=O)[O-] | inactive |
| CC(C)CCCCCCc1ccc(O)cc1 | inactive |
| C[C@]12CC[C@@H]3c4ccc(O)cc4C[C@@H](CCCCCCCCCS(=O)CCCC(F)(F)C(F)(F)F)[C@H]3[C@@H]1CC[C@@H]2O (stereo not given in full) | inactive |
| CCCCC(CC)COC(=O)c1ccccc1C(=O)O (stereo not given) | inactive |
| N[C@@H](Cc1cc(I)c(Oc2ccc(O)c(I)c2)c(I)c1)C(=O)O | inactive |
| CC(=O)[C@H]1CC[C@H]2[C@@H]3CCC4=CC(=O)CC[C@]4(C)[C@H]3CC[C@]12C | inactive |
| CCOC(=O)C(C)Oc1ccc(Oc2nc3ccc(Cl)cc3o2)cc1 (stereo not given) | inactive |
| CSC(=O)c1cccc2nnsc12 | inactive |
| CCOC(=O)c1ccc(O)cc1 | inactive |
| CCOC(=O)C(C)Oc1ccc(Oc2cnc3cc(Cl)ccc3n2)cc1 (stereo not given) | inactive |
| COc1c(Cl)ccc(Cl)c1C(=O)O | inactive |
| OB(O)O | inactive |
| CCSC(=O)N(CC(C)C)CC(C)C | inactive |
| CN(C)C(=O)Nc1ccc(Cl)c(Cl)c1 | inactive |
| CC(C)(c1ccc(O)cc1)c1ccc(O)cc1 | inactive |
| C=CCOC(Cn1ccnc1)c1ccc(Cl)cc1Cl (stereo not given) | inactive |
| CCCCCCC(C)OC(=O)COc1nc(F)c(Cl)c(N)c1Cl (stereo not given) | inactive |
| O=C(O)C1(C(=O)Nc2ccc(Cl)cc2Cl)CC1 | inactive |
| CCOC(=O)NCCOc1ccc(Oc2ccccc2)cc1 | inactive |
| CCCCOC(=O)[C@@H](C)Oc1ccc(Oc2ccc(C(F)(F)F)cn2)cc1 | inactive |

| Structure (SMILES) | outcome |
| --- | --- |
| N#CSCSc1nc2ccccc2s1 | inactive |
| CCCN(CCC)c1c([N+](=O)[O-])cc(C(F)(F)F)c(N)c1[N+](=O)[O-] | inactive |
| CCCOC(=O)NCCCN(C)C | inactive |
| c1ccc(Nc2ccccc2)cc1 | inactive |
| C#C[C@]1(O)CC[C@H]2[C@@H]3CCC4=CC(=O)CC[C@@H]4[C@H]3CC[C@@]21CC | inactive |
| c1ccc2[nH]c(-c3cscn3)nc2c1 | inactive |
| Oc1ccc(C(c2ccc(O)cc2)C(Cl)(Cl)Cl)cc1 | inactive |
| COC(=O)c1ccccc1C(=O)O | inactive |
| CCN(CC)C(=O)c1cccc(C)c1 | inactive |
| CCOC(=O)COc1cc(-n2ncc(C(F)(F)F)c(C)c2=O)c(F)cc1Cl | inactive |
| C[C@]12C[C@H](O)[C@H]3[C@@H](CCC4=CC(=O)CC[C@@]43C)[C@@H]1CC[C@@H]2C(=O)CO | inactive |
| CC(C)(C)[C@@H](O)[C@@H](Cc1ccc(Cl)cc1)n1cncn1 | inactive |
| CCCN(CCC)C(=O)SCC | inactive |
| CCCCCOC(=O)COc1cc(N2C(=O)C3=C(CCCC3)C2=O)c(F)cc1Cl | inactive |
| CCCCOC(=O)C(C)Oc1ccc(Oc2ccc(C(F)(F)F)cn2)cc1 (stereo not given) | inactive |
| CCC(O)=C1C(=O)CC(C(=O)O)CC1=O (stereo not given) | inactive |
| COCCO | inactive |
| S=C(S)NCCNC(=S)S.[Mn+2].[S-]C([S-])=NCCN=C([S-])[S-].[Zn+2] | inactive |
| CCCCOCCOCCOCc1cc2c(cc1CCC)OCO2 | inactive |
| CC1(C)C(C=C(Cl)Cl)C1C(=O)OCc1cccc(Oc2ccccc2)c1 (stereo not given) | inactive |
